Laboratory results: PubChem BioAssay (Tox21)
Values joined by “and” are separate entries in the source; they are usually repeats but may differ in a detail not shown here. Equal entries are not always repeated. Results filed as inconclusive are left out. Entries that show only a call come without a potency. Active and inactive are the calls of the source. Unless noted, calls follow the shape of the dose curve; as a rule, active = well fitted curve in the direction sought with a large enough effect in the repeat runs; inconclusive = weak or mixed curves; inactive = flat fitted curve, though single readings scatter.

Experiments:
[1] = qHTS assay to test for compound auto fluorescence at 535 nm (green) in HEK293 cells (AID 720680)
[2] = qHTS assay to test for compound auto fluorescence at 460 nm (blue) in HEK293 cell free culture (AID 720681); also: potency is read from the fitted curve at half-maximal effect
Summary of the method: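 Compounds were added to cell-free DMEM with 10% FBS and fluorescence read directly. The blue channel used 405 nm excitation and 460 nm emission, with triamterene as the reference fluorophore.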

[3] = qHTS assay to test for compound auto fluorescence at 535 nm (green) in HEK293 cell free culture (AID 720682)
Summary of the method: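 Green-channel intensity (Ex/Em 485/535 nm) was recorded from compound-treated wells containing only DMEM with 10% FBS. Fluorescein provided the equivalency standard.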

[4] = qHTS assay to test for compound auto fluorescence at 590 nm (red) in HEK293 cell free culture (AID 720683)
Summary of the method: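 Cell-free wells of DMEM with 10% FBS received compound, and intrinsic fluorescence was read at excitation/emission 540/590 nm. Values expressed as equivalence to Rose Bengal sodium.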

[5] = qHTS assay to test for compound auto fluorescence at 590 nm (red) in HepG2 cell free culture (AID 720684)
Summary of the method: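 Rose Bengal sodium served as the reference for red signal. Test compounds were dispensed into serum-containing MEM (10% FBS) without cells, and plates were read at 540/590 nm.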

[6] = qHTS assay to test for compound auto fluorescence at 460 nm (blue) in HepG2 cell free culture (AID 720685); also: potency is read from the fitted curve at half-maximal effect
Summary of the method: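 Cell-free plates of MEM plus 10% FBS received 23 nL compound or DMSO vehicle; blue-channel (405/460 nm) intensity scored against triamterene as reference fluorophore.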

[7] = qHTS assay to test for compound auto fluorescence at 535 nm (green) in HepG2 cell free culture (AID 720686)
[8] = qHTS assay to test for compound auto fluorescence at 460 nm (blue) in HepG2 cells (AID 720687)
Summary of the method: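 HepG2 cells in MEM with 10% FBS, attached overnight at 37 C, were exposed to compound or DMSO for 1 hr at 37 C, 5% CO2. Blue fluorescence was read at 405/460 nm, with triamterene as reference fluorophore.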

[9] = target: Glucocorticoid receptor (Homo sapiens) (UniProt P04150); assay: qHTS assay to identify small molecule agonists of the glucocorticoid receptor (GR) signaling pathway (AID 720691; active = well fitted activation curve with a large enough effect in the signal ratio in the repeat runs, not every such curve was filed as active; the % refers to the signal ratio); details: GR-bla HeLa, beta-lactamase reporter ratio, 18 h; activation: at 62.4 µM (top of the series) unless noted
Summary of the method: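 Compounds in DMSO, alongside positive controls, were added to GR-bla HeLa reporter cells and incubated 18 h at 37 C; GRE-driven beta-lactamase was detected by fluorescence after 2 h with FRET substrate at room temperature.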

[10] = target: Glucocorticoid receptor (Homo sapiens) (UniProt P04150); assay: qHTS assay to identify small molecule antagonists of the glucocorticoid receptor (GR) signaling pathway (AID 720692; active = well fitted inhibition curve with a large enough effect in the signal ratio in the repeat runs, not every such curve was filed as active; the % refers to the signal ratio; also: potency is read from the fitted curve at half-maximal effect)
Summary of the method: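 In a 1536-well cell format, compounds were added 4 h after seeding GR-bla HeLa cells, together with dexamethasone at 5 nM final; reporter activity was measured by FRET-substrate fluorescence following 18 h at 37 C.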
Tags tell the direction and shape of the fitted curve or compound fluorescence and quenching.

Glucocorticoid receptor (Homo sapiens), sequence (P04150 whole entry, looked up): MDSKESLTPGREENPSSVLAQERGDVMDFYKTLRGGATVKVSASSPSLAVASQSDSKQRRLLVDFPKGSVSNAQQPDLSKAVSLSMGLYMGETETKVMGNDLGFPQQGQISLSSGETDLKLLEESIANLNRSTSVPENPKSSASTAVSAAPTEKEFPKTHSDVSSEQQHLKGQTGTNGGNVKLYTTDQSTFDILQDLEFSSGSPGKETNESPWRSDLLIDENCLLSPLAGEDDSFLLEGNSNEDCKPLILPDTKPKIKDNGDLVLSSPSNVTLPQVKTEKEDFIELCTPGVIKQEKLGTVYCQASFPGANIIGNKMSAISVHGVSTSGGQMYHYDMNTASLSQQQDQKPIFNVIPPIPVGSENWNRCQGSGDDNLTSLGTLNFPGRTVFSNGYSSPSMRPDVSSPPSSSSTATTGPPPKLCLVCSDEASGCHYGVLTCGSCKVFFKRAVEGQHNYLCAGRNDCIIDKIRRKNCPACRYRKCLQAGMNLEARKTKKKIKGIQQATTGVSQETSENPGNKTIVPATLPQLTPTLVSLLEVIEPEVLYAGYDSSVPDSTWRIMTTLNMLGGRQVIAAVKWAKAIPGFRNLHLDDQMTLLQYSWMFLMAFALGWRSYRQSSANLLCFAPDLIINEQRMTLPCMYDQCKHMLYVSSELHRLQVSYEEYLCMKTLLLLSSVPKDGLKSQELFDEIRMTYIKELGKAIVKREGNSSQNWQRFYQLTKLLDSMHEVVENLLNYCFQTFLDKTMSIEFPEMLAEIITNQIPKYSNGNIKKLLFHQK

| SMILES | outcome [1] | Potency [2] | outcome [3] | outcome [4] | outcome [5] | Potency [6] | outcome [7] | outcome [8] | Potency [9] | Potency [10] |
| --- | --- | --- | --- | --- | --- | --- | --- | --- | --- | --- |
| CCCCCCC(C)(C)S | inactive | inactive | inactive | inactive | inactive | inactive | inactive | inactive | inactive | inactive |
| CC1=C(CC(=O)O)c2cc(F)ccc2/C1=C\c1ccc(S(C)=O)cc1 (centres undefined) | inactive | inactive | inactive | inactive | inactive | inactive | inactive | inactive | inactive | inactive |
| Nc1nc2ncc(CNc3ccc(C(=O)N[C@@H](CCC(=O)O)C(=O)O)cc3)nc2c(=O)[nH]1 | inactive | 35.5 µM (active) | inactive | inactive | inactive | 35.5 µM [fluorescent] (active) | inactive | – | inactive | inactive |
| C=C(C)C(=O)OCCCCCC | inactive | inactive | inactive | inactive | inactive | inactive | inactive | inactive | inactive | inactive |
| C=C(C)C(=O)OCCC[Si](OC)(OC)OC | inactive | inactive | inactive | inactive | inactive | inactive | inactive | inactive | inactive | inactive |
| NCCNCCNCCNCCN | inactive | inactive | inactive | inactive | inactive | inactive | inactive | inactive | inactive | inactive |
| O=C1CCCCC1 | inactive | inactive | inactive | inactive | inactive | inactive | inactive | inactive | inactive | inactive |
| CCC(=O)O | inactive | inactive | inactive | inactive | inactive | inactive | inactive | inactive | inactive | inactive |
| CCCCC(CC)C(=O)OCCOCCOCCOC(=O)C(CC)CCCC (centres undefined) | inactive | inactive | inactive | inactive | inactive | inactive | inactive | inactive | inactive | inactive |
| NC(=O)/N=N/C(N)=O | inactive | inactive | inactive | inactive | inactive | inactive | inactive | inactive | inactive | inactive |
| CCCCCCOC(C)=O | inactive | inactive | inactive | inactive | inactive | inactive | inactive | inactive | inactive | inactive |
| CCCCOCCOCCOC(=O)CCCCC(=O)OCCOCCOCCCC | inactive | inactive | inactive | inactive | inactive | inactive | inactive | inactive | inactive | inactive |
| C=C(C#N)C(=O)OCC | inactive | inactive | inactive | inactive | inactive | inactive | inactive | inactive | inactive | inactive |
| CCOC(=O)[C@H](CCc1ccccc1)N[C@@H](C)C(=O)N1Cc2ccccc2C[C@H]1C(=O)O | inactive | inactive | inactive | inactive | inactive | inactive | inactive | inactive | inactive | inactive |
| ClC1=C(Cl)C(Cl)(Cl)C(Cl)=C1Cl | inactive | inactive | inactive | inactive | inactive | inactive | inactive | inactive | inactive | 13.8 µM (active) |
| Cn1c([N+](=O)[O-])cnc1COC(N)=O | inactive | inactive | inactive | inactive | inactive | inactive | inactive | inactive | inactive | inactive |
| Cc1ccc(C(=O)O)o1 | inactive | inactive | inactive | inactive | inactive | inactive | inactive | inactive | inactive | inactive |
| CC(=O)[C@@]1(O)CC[C@H]2[C@@H]3CCC4=CC(=O)CC[C@]4(C)[C@H]3CC[C@@]21C | inactive | inactive | inactive | inactive | inactive | inactive | inactive | inactive | inactive | 1.07 µM (active) and 275 nM (active) |
| NCc1cccc(CN)c1 | inactive | inactive | inactive | inactive | inactive | inactive | inactive | inactive | inactive | inactive |
| CCCCCCCCC | inactive | inactive | inactive | inactive | inactive | inactive | inactive | inactive | inactive | inactive |
| CCc1ccccc1O | inactive | inactive | inactive | inactive | inactive | inactive | inactive | inactive | inactive | inactive |
| Cc1cc(=O)[nH]c(C(C)C)n1 | inactive | inactive | inactive | inactive | inactive | inactive | inactive | inactive | inactive | inactive |
| C=C(C)C(=O)OCCCCCCCCCCCC | inactive | inactive | inactive | inactive | inactive | inactive | inactive | inactive | inactive | inactive |
| CCCCOCCO | inactive | inactive | inactive | inactive | inactive | inactive | inactive | inactive | inactive | inactive |
| Oc1ccc2ccccc2c1 | inactive | inactive | inactive | inactive | inactive | inactive | inactive | inactive | inactive | inactive |
| CCCCCCCCCC(=O)O | inactive | inactive | inactive | inactive | inactive | inactive | inactive | inactive | inactive | inactive |
| CCCCC(CC)COC(=O)CCCCCCCC(=O)OCC(CC)CCCC (centres undefined) | inactive | inactive | inactive | inactive | inactive | inactive | inactive | inactive | inactive | inactive |
| Cc1cc(Cc2ccc(N)c(C)c2)ccc1N | inactive | inactive | inactive | inactive | inactive | inactive | inactive | inactive | inactive | inactive |
